Active and inactive are the calls of the source.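 Rule for the calls: active = normalized viability below 100% at a tested concentration; inactive = the rest.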

This experiment in a line: drug combination growth inhibition, ovarian cancer – cell-based, oncology-focused library, rucaparib conditional, profiling panel (AID 1508598). The settings on record: patient-derived ovarian cancer cells, CellTiter-Glo viability, 144 h; at 5 µM; OCI-P5x cells; with rucaparib 20 µM; active compounds read low; 100% = cells with rucaparib alone.
The term viability denotes a read-out of living cells in per cent, often relative to untreated cells. With `N[C@@H]1CCCN(c2c(/C=C3\SC(=O)NC3=O)cccc2-c2ccccc2)C1`, the viability is 74.6% (active).
The value for `C[C@@H]1C[C@H]2[C@@H]3CCC4=CC(=O)C=C[C@]4(C)[C@]3(F)[C@H](O)C[C@]2(C)[C@]1(O)C(=O)CO` was 90.8% (active); that for `Cc1cc2c(C(=O)NC[C@H](C)c3ccccc3)c(O)c(O)cc2c(O)c1-c1c(C)cc2c(C(=O)NC[C@H](C)c3ccccc3)c(O)c(O)cc2c1O` was 2.71% (active).
With `Nc1nc(F)nc2c1ncn2[C@H]1O[C@H](CO)[C@@H](O)[C@@H]1O`, the viability is 106% (inactive).
To `COc1cccc2c1C(=O)c1c(O)c3c(c(O)c1C2=O)C[C@@](O)(C(=O)CO)C[C@H]3O[C@H]1C[C@H](N)[C@@H](O)[C@H](C)O1` belongs 3.69% (active).
The value for `C=C1/C(=C/C=C2\CCC[C@@]3(C)[C@H]2CC[C@H]3[C@H](C)/C=C/[C@@H](C)C(C)C)C[C@H](O)C[C@@H]1O` was 111% (inactive); that for `CO[C@H]1C[C@H]2CC[C@@H](C)[C@@](O)(O2)C(=O)C(=O)N2CCCC[C@H]2C(=O)O[C@H]([C@H](C)C[C@@H]2CC[C@H](OP(C)(C)=O)[C@H](OC)C2)CC(=O)[C@H](C)/C=C(\C)[C@@H](O)[C@@H](OC)C(=O)[C@H](C)C[C@H](C)/C=C/C=C/C=C/1C` was 74.3% (active).
The value for `C=CCNC1=C2C[C@@H](C)C[C@H](OC)[C@H](O)[C@@H](C)/C=C(\C)[C@H](OC(N)=O)[C@@H](OC)/C=C\C=C(\C)C(=O)NC(=CC1=O)C2=O` was 2.79% (active).
On to `CC[C@]1(O)C[C@@H]2CN(CCc3c([nH]c4ccccc34)[C@@](C(=O)OC)(c3cc4c(cc3OC)N(C=O)[C@@H]3C45CCN4CC=C[C@](CC)([C@H]45)[C@H](OC(C)=O)[C@]3(O)C(=O)OC)C2)C1` (stereo partly drawn), for which the viability is 50.9% (active).
The value for `COc1cccc2c1C(=O)c1c(O)c3c(c(O)c1C2=O)C[C@@](O)(C(C)=O)C[C@H]3O[C@H]1C[C@H](N)[C@H](O)[C@H](C)O1` was 4.23% (active).
To `CCOc1ccc(Cc2cc([C@@H]3O[C@H](CO)[C@@H](O)[C@H](O)[C@@H]3O)ccc2Cl)cc1` belongs 106% (inactive); to `CC(=O)[C@]1(O)Cc2c(O)c3c(c(O)c2[C@H](O[C@H]2C[C@H](N)[C@H](O)[C@H](C)O2)C1)C(=O)c1ccccc1C3=O`, 4.45% (active); to `CCC1=CC2CN(C1)Cc1c([nH]c3ccccc13)[C@@](C(=O)OC)(c1cc3c(cc1OC)N(C)[C@H]1[C@@](O)(C(=O)OC)[C@H](OC(C)=O)[C@]4(CC)C=CCN5CC[C@@]31[C@H]54)C2` (stereo partly drawn), 41.7% (active).
To `CC(=O)O[C@H]1C(=O)[C@@]2(C)C([C@H](OC(=O)c3ccccc3)[C@]3(O)C[C@H](OC(=O)[C@H](O)[C@@H](NC(=O)c4ccccc4)c4ccccc4)C(C)=C1C3(C)C)[C@]1(OC(C)=O)CO[C@@H]1C[C@H]2O` (stereo partly drawn) belongs 34.2% (active); to `CO[C@H]1C[C@H]2CC[C@@H](C)[C@@](O)(O2)C(=O)C(=O)N2CCCC[C@H]2C(=O)O[C@H]([C@H](C)C[C@@H]2CC[C@H](OC(=O)C(C)(CO)CO)[C@H](OC)C2)CC(=O)[C@H](C)/C=C(\C)[C@@H](O)[C@@H](OC)C(=O)[C@H](C)C[C@H](C)/C=C/C=C/C=C/1C`, 59.8% (active).
With `CO[C@H]1/C=C\C=C(\C)C(=O)NC2=CC(=O)C(NCCN(C)C)=C(C[C@@H](C)C[C@H](OC)[C@H](O)[C@@H](C)/C=C(\C)[C@@H]1OC(N)=O)C2=O`, the viability is 4.71% (active).
The value for `CC(C)(C(=O)NCC(F)(F)C(F)(F)F)C(=O)N[C@H]1C(=O)Nc2ccccc2-c2ccccc21` was 72% (active); that for `CC1(C)O[C@@H]2C[C@H]3[C@@H]4CCC5=CC(=O)C=C[C@]5(C)[C@]4(F)[C@H](O)C[C@]3(C)[C@@]2(C(=O)CO)O1` was 78.5% (active).
